Compounds without any hit were thinned out: in the full panel of roughly 83,000, 20% have a hit.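 In brief: 96-well plates, 48 h treatment, single concentration, percent growth endpoint.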 Values without a mark were called inactive. Active and inactive are the calls of the source. The calls were made as follows: active = growth percent below 10; inactive = the rest.

Here are results for twelve compounds from PubChem BioAssay (NCI).

This test has as its system NCI-H23 lung. In words: NCI-60 one-dose screen, 48 h (100 = growth as untreated, 0 = no growth, -100 = all killed). To be noted: 10 µM unless noted.
Turning to `O=C(/C=C/c1ccc(Cl)cc1)c1ccc(NC(=O)N2CCN(c3cc4c(cc3F)c(=O)c(C(=O)O)cn4C3CC3)CC2)cc1`, the growth is 87.4%. The same measure for `O=C(/C=C(/C=C/c1csc2ccccc12)OB(F)F)/C=C/c1csc2ccccc12`: 23%; for `CN1CCN(C(=O)[C@]23CCC(C)(C)C[C@H]2C2=CC[C@@H]4[C@@]5(C)C/C(=C/c6cccnc6)C(=O)C(C)(C)[C@@H]5CC[C@@]4(C)[C@]2(C)CC3)CC1`: 72.8%. The same measure for `CC1=CCC(OC(=O)C(C)(O)CCC(O)(C(=O)OC2(C)C=CC(O)(C(C)C)CC2)C(C)C)(C(C)C)CC1` (configuration not stated): 108%; for `NC1=NN=C(N)C1=Cc1cc2ccccc2n2nnnc12`: 99%; for `COc1ccc(NC(N)=NCCCOc2ccc(F)cc2)cc1`: 64.4%.

For `O=C1c2ccc3c4c(ccc(c24)C(=O)N1CCCNCc1ccccc1)C(=O)N(CCCNCc1ccccc1)C3=O`, the growth is -72.9% (active).

With `O=C(NCCNc1nccc(-c2c(-c3cccc(F)c3)nc3sccn23)n1)c1ccc(Cl)cc1`, the growth is 73.5%. For `C=C1C(=O)O[C@H]2[C@H]1CC/C(COC(=O)NCCc1c[nH]c3ccc(OC)cc13)=C\CC[C@@]1(C)O[C@@H]21`, the growth is 73.9%. With `COc1cc(CC(=O)c2ccc(O)c(OC)c2)ccc1O`, the growth was 103%. As to `CCN(CC)c1ccc(/C=N/NC(=O)CSc2nc3ccccc3c(=O)n2CCc2ccc(S(N)(=O)=O)cc2)c(O)c1`, the growth was 33.9%.

On to `Cc1ccc(-n2c3c(c(-c4ccccc4)c2-c2ccccc2)C2=NCCN2C=N3)cc1`, for which the growth was 84.2%.
